About 4,100 (1.2%) of roughly 330,000 compounds were called active. Roughly 2% stayed inconclusive and do not appear here. How the source made its calls: active means max response of -50% or lower; inconclusive means between -30% and -50%; inactive means -30% or higher. Shown is part of a subset that was picked to be rich in actives.
Molecular target: Phosphatidylinositol 5-phosphate 4-kinase type-2 alpha (Homo sapiens) (UniProt P48426)
Assay: qHTS for Inhibitors of phosphatidylinositol 5-phosphate 4-kinase (PI5P4K); further: value at the top dose of about 77 µM
Conditions: PI5P4Kalpha enzyme, ADP-Glo luminescence, 60 min; stronger effect = lower value
Summary of the method: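 Controls without substrate or without enzyme flank wells where PI5P4Kalpha converts substrate using 5 microM ATP (final). Incubation lasts 60 minutes at room temperature; ADP formed is read by ADP-Glo luminescence.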
On the % scale 0 is the no-effect control and ±100 the full control effect.

Sequence of Phosphatidylinositol 5-phosphate 4-kinase type-2 alpha (Homo sapiens) (P48426 whole entry, looked up): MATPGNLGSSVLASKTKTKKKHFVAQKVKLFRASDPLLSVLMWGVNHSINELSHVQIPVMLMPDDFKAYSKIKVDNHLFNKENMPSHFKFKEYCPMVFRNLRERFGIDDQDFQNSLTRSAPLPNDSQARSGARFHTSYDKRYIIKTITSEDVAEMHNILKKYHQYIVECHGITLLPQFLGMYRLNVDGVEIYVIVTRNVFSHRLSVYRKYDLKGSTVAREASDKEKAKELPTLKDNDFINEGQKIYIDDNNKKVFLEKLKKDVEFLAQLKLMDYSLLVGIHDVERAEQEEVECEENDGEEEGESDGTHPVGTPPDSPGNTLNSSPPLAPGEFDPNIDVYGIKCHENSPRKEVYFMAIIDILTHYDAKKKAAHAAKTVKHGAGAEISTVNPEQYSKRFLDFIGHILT

**Q.** `CC(C)NC(=O)NC(=O)COC(=O)c1ccc(NC(=O)CC#N)cc1` was tested. Which max response did it give?
**A.** Its max response is -8.69% (inactive).

**Q.** With `Cc1cc(C)n2c(NCc3ccccc3)c(CC(C)C)nc2n1` as the compound, how does the max response read?
**A.** Its max response is -0.19% (inactive).

**Q.** Which max response does the source give for `Cc1ccc(Nc2nnc(SCC(=O)c3cc4ccccc4o3)s2)cc1C` here?
**A.** Its max response is -55.9% (active).

**Q.** For `CCc1nnc(NS(=O)(=O)c2ccc(NC(=O)c3cccc(OC(F)(F)C(F)F)c3)cc2)s1`, which max response is on record?
**A.** Its max response is -19.6% (inactive).

**Q.** Which max response does the source give for `CN(Cc1cn(Cc2ccc(C(F)(F)F)cc2)nn1)C1CN(Cc2cn(Cc3ccc(C(F)(F)F)cc3)nn2)S(=O)(=O)C1` (configuration not stated) here?
**A.** The max response was 11.5% (inactive).

**Q.** `COc1ccc(-c2cc(C(=O)Nc3ccccc3O)c3ccccc3n2)cc1` was tested. Which max response did it give?
**A.** Its max response is -106% (active).

**Q.** For `CC(=O)Nc1cccc(-c2ccnc3c2CC(C)(C(=O)NCc2ccccc2)O3)c1` (configuration not stated), which max response is on record?
**A.** The max response was 0.0166% (inactive).

**Q.** Which max response does the source give for `CCCCn1nnnc1C(c1cccc(OC)c1OC)N1CCN(C/C=C/c2ccccc2)CC1` (configuration not stated) here?
**A.** Its max response is 0.353% (inactive).

**Q.** For `COc1cccc(CNC(=O)[C@@H]2CCCN2C(=O)[C@@H]2CCCN2C(=O)c2ccccc2)c1`, which max response is on record?
**A.** Its max response is -1.24% (inactive).

**Q.** How did the max response turn out when `CC1CCN(C(=O)COC(=O)CCC(=O)c2cccs2)CC1` was run?
**A.** The max response was -4% (inactive).

**Q.** For `Cc1nn(-c2ccc([N+](=O)[O-])cc2)c(N)c1-c1ccccc1`, which max response is on record?
**A.** The max response was -3.48% (inactive).

**Q.** With `Cc1ccc(C2=N/C(=C\c3ccc(OS(=O)(=O)c4ccc(C)cc4)cc3)C(=O)O2)cc1` as the compound, how does the max response read?
**A.** Its max response is -1.18% (inactive).

**Q.** For `CN(C(=O)COC(=O)Cc1ccccc1[N+](=O)[O-])C1CCS(=O)(=O)C1` (configuration not stated), which max response is on record?
**A.** Its max response is 1.78% (inactive).

**Q.** For `CC(=O)Nc1cccc(Nc2ccc(C#N)cc2)c1`, which max response is on record?
**A.** Its max response is 1.81% (inactive).

**Q.** For `O=C1NC[C@H](CCCCN2C[C@H](Cc3ccc(O)cc3)N(CC3CCCCC3)C(=O)C2=O)N(CCc2ccccc2)C1=O`, which max response is on record?
**A.** The max response was -0.0714% (inactive).

**Q.** Which max response does the source give for `COC(=O)[C@]12CCCCC=C1N(Cc1ccccc1)C(=O)[C@H](CC(=O)NCc1ccc(C)o1)C2` here?
**A.** Its max response is -16.1% (inactive).

**Q.** For `CC(=O)NCCc1nc2cc(NC(=O)c3ccccc3)ccc2n1C`, which max response is on record?
**A.** Its max response is -3.2% (inactive).

**Q.** How did the max response turn out when `COC(=O)c1ccc(CN2C(=O)C(Cc3ccccc3)ON=C2c2ncccc2C)o1` (configuration not stated) was run?
**A.** Its max response is -4% (inactive).

**Q.** For `COc1cc(/C=C2\C(=N)N3N=C(CC(=O)N4CCOCC4)SC3=NC2=O)cc(OC)c1OC`, which max response is on record?
**A.** The max response was 1.99% (inactive).

**Q.** For `Cc1cn([C@H]2C[C@H](O)[C@@H](/C=C/C(=O)NCCCc3ccccc3)O2)c(=O)[nH]c1=O`, which max response is on record?
**A.** The max response was -0.963% (inactive).

**Q.** For `CCOC(=O)C1Nc2ccc(C(F)(F)F)cc2C2C=CCC12` (configuration not stated), which max response is on record?
**A.** The max response was -55.4% (active).

**Q.** With `O=C(Nc1ccccc1)c1ccccc1Br` as the compound, how does the max response read?
**A.** Its max response is 2.77% (inactive).

**Q.** For `CCCCn1nnnc1C(c1ccccc1)N1CCN(c2ccccc2OC)CC1` (configuration not stated), which max response is on record?
**A.** Its max response is 1.03% (inactive).

**Q.** With `Oc1[nH]c2ccc(Br)cc2c1N=Nc1nn[nH]n1` as the compound, how does the max response read?
**A.** The max response was -58.4% (active).

**Q.** With `COc1cc2ccccc2cc1C(=O)Nc1ccc(N2CCOCC2)cc1` as the compound, how does the max response read?
**A.** Its max response is 5.82% (inactive).

**Q.** Which max response does the source give for `CCOc1ccc(CCN2C(=O)c3cccnc3C2=O)cc1OCC` here?
**A.** The max response was -0.64% (inactive).

**Q.** Which max response does the source give for `N#Cc1ccc(/C=C2\CCn3c2nc2cc(C(=O)O)ccc2c3=O)cc1` here?
**A.** The max response was -10.5% (inactive).

**Q.** With `C1=C(N2CCOCC2)/C(=C/c2nc3ccccc3[nH]2)CC1` as the compound, how does the max response read?
**A.** The max response was -77.5% (active).

**Q.** For `C=CCNC(=O)CSc1nc2sc(C)c(C)c2c(=O)[nH]1`, which max response is on record?
**A.** Its max response is -2.42% (inactive).

**Q.** How did the max response turn out when `CCCCc1c(-c2ccc(Br)cc2)ncn1CCc1ccccc1OC` was run?
**A.** Its max response is 11.5% (inactive).

**Q.** For `CCN(CC)CCNC(=O)c1ccc(NC(=O)c2cc(-c3ccncc3)nc3ccccc23)cc1`, which max response is on record?
**A.** The max response was -5.2% (inactive).

**Q.** With `O=C(c1cc2c(s1)CCC2)N1CCN(c2ccccc2)CC1` as the compound, how does the max response read?
**A.** The max response was -53% (active).

**Q.** How did the max response turn out when `O=C1c2ccccc2S(=O)(=O)c2cc(N3CCN(c4ccccn4)CC3)ccc21` was run?
**A.** Its max response is 1.24% (inactive).

**Q.** For `Cc1cc(Br)cn2c(Cc3ccccc3C(F)(F)F)c(C3CCCCC3)nc12`, which max response is on record?
**A.** Its max response is 10.4% (inactive).

**Q.** Which max response does the source give for `CN(C)[C@@H]1C(=O)C(C(N)=O)=C(O)[C@@]2(O)C(=O)C3=C(O)c4c(O)ccc(Cl)c4[C@@H](O)[C@H]3C[C@@H]12` here?
**A.** The max response was -11.8% (inactive).

**Q.** With `CC(C)(C)C1C/C(=C/c2ccco2)C(=O)/C(=C/c2ccco2)C1` (configuration not stated) as the compound, how does the max response read?
**A.** The max response was -12.4% (inactive).

**Q.** How did the max response turn out when `CCN1C(=O)[C@@H]2[C@@H]3CN(S(=O)(=O)c4ccccc4C)[C@@H](c4ccc(Cl)cc4)[C@@H]3C(=O)C[C@@H]2C1=O` was run?
**A.** Its max response is -5.23% (inactive).

**Q.** How did the max response turn out when `O=C(Nc1ccc(Cl)c(C(F)(F)F)c1)C1Cc2c(-c3ccccc3Oc3ccccc3)ccnc2O1` (configuration not stated) was run?
**A.** Its max response is 6.93% (inactive).

**Q.** Which max response does the source give for `O=C(NCc1ccco1)c1cccc(-c2ccc3nncn3c2)c1` here?
**A.** Its max response is 5.11% (inactive).

**Q.** For `CC1(C(=O)Nc2cccc(Oc3ccccc3)c2)CCN1Cc1ccccc1Cl` (configuration not stated), which max response is on record?
**A.** The max response was 19% (inactive).

**Q.** How did the max response turn out when `CCCc1[nH]nc2c1C(c1ccc(OC)c(Cn3nc(C)c(Br)c3C)c1)C(C#N)=C(N)O2` (configuration not stated) was run?
**A.** Its max response is -0.298% (inactive).

**Q.** How did the max response turn out when `CC(C)Nc1nnc(SCC(=O)c2c[nH]c3ccccc23)s1` was run?
**A.** Its max response is -3.57% (inactive).

**Q.** With `Clc1cccc(-c2nc3nc4ccccc4nc3n2Cc2ccco2)c1` as the compound, how does the max response read?
**A.** Its max response is -4.59% (inactive).

**Q.** How did the max response turn out when `Cc1ccc(N=C2NC(=O)/C(=C/C=C/c3ccco3)S2)cc1C` was run?
**A.** Its max response is -76.1% (active).

**Q.** `CCOC(=O)[C@]12CCCC=C1N(CCC1=CCCCC1)C(=O)[C@H](CC(=O)N1CCCCC1)C2` was tested. Which max response did it give?
**A.** The max response was -3.48% (inactive).

**Q.** How did the max response turn out when `COc1cccc(CNC(=O)CN2C(=O)NC(Cc3ccccc3)(c3ccccc3)C2=O)c1` (configuration not stated) was run?
**A.** The max response was -83.2% (active).

**Q.** Which max response does the source give for `O=S1(=O)CCN(C2CCCCCCCCCCC2)CC1` here?
**A.** The max response was 7.96% (inactive).

**Q.** With `CCOc1ccc2[nH]c(=S)sc2c1` as the compound, how does the max response read?
**A.** The max response was -59.6% (active).

**Q.** `CC(C)(C)S(=O)N1Cc2cc(C(=O)NCCCN3CCOCC3)nc(-c3cccc(-c4cc5ccccc5o4)c3)c2[C@H]1CCO` (some centres not stated) was tested. Which max response did it give?
**A.** The max response was 0.439% (inactive).

**Q.** How did the max response turn out when `COc1cccc(C(=O)Nc2nc3ccc(S(C)(=O)=O)cc3s2)c1` was run?
**A.** The max response was -58.6% (active).

**Q.** `COc1ccc(N(C(=O)c2cccnc2)S(=O)(=O)c2ccc(OC)c(OC)c2)cc1` was tested. Which max response did it give?
**A.** Its max response is 0.0951% (inactive).

**Q.** For `COc1ccc(NC(=O)C(c2ccncc2)n2c(=O)c(-c3cc4ccccc4[nH]3)nc3ccccc32)cc1` (configuration not stated), which max response is on record?
**A.** The max response was 0.0077% (inactive).

**Q.** For `CCc1nc2c(OCCC3CCCCC3)cccn2c1N(C)C(=O)c1ccco1`, which max response is on record?
**A.** Its max response is -1.87% (inactive).

**Q.** For `CC(=O)N(CC1CCCO1)C1(C(=O)NC2CCCC2)CCCCC1` (configuration not stated), which max response is on record?
**A.** Its max response is 8.44% (inactive).

**Q.** Which max response does the source give for `O=C(Cc1cccs1)N(CC1CCCO1)C1(C(=O)NC2CCCCC2)CCCCC1` (configuration not stated) here?
**A.** Its max response is -55.8% (active).

**Q.** With `COc1ccc(Cc2nnc(NC(=O)Cc3cccs3)s2)cc1` as the compound, how does the max response read?
**A.** The max response was -87.6% (active).

**Q.** For `Cn1c(SCC(=O)NC2CCCCC2)nnc1-c1cc2ccccc2o1`, which max response is on record?
**A.** Its max response is 1.01% (inactive).

— PubChem BioAssay AID652105 (National Center for Advancing Translational Sciences (NCATS), 2013)
